Test results: PubChem BioAssay AID1347426 (Functional Genomics Laboratory (NCATS/FGL), 2020)
The campaign covered roughly 31,000 sequences. About 1,400 (4.5%) were called active.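 How the source made its calls: active means median seed-adjusted z-score above 1 or below -1; inactive means the rest.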 Only a selection was taken, and actives are over-represented in it overall.

Assay: Novel Modifiers of Survival Motor Neuron (SMN) Protein: Gene Identification via Genome-wide siRNA Screen;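 further: luminescence tracks full-length SMN protein made from the SMN2 reporter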
Settings: HEK293T SMN2-luciferase reporter, siRNA knockdown, 72 h; actives lie on both sides
In short: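 HEK293T cells stably expressing an SMN2 splicing/cDNA-luciferase reporter were reverse-transfected with a druggable-genome siRNA library and read by luminescence at 72 hours; hits defined by MAD score above 1.0 or below -1.0.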

| Sequence | median seed-adjusted z-score |
| --- | --- |
| GUGGAACAAUUGUAACAGATT against ETF1 | -1.12 (active) |
| CCUCAGAUCUACCCACAGATT against CSF2RB | -0.454 (inactive) |
| GAGUCGAGUUUGAUGAAGATT against GSTA4 | -0.848 (inactive) |
| CUUAAUCACUUGCAUAAAATT against GALR1 | -0.721 (inactive) |
| CCGUCAAGGUCGUCAUACATT against NTSR1 | -1.1 (active) |
| CCAAACCACUACAACCCUUTT against RPP21 | -1.09 (active) |
| UCCCAGUGAUUAUACGUUATT against ARPC4 | -0.211 (inactive) |
| AAUUCCUCUUCAACAUGUATT against HOXD9 | -0.123 (inactive) |
| CAAACGGGCUCAUCAUAAUTT against MAX | 0.0949 (inactive) |
| GAGAUUGGGUGGAAGAGAATT against FOXD2 | -0.0853 (inactive) |
| GGUCAUACACGGGAUCUCUTT against SLC30A2 | -0.402 (inactive) |
| AGCCCGUGAUGUACACGUATT against COL8A1 | -0.848 (inactive) |
| CCGACUACUCCAACGAGAATT against MASP2 | -0.137 (inactive) |
| CGACUGGAUGUAUAAGCAUTT against TGIF2LX | -0.568 (inactive) |
| CAGUUUAUCUCAGACAUCUTT against CD9 | -1.02 (active) |
| GGACUACAGCGGACAAGGATT against WDR1 | -0.457 (inactive) |
| GGAAGAGACUUUGUCCACATT against BIRC7 | -1.44 (active) |
| CGUCCAUACUUACCUAAUUTT against UGT2A1 | 0.213 (inactive) |
| GUACUGUAGAGAAAGCGUATT against ZNF606 | 0.118 (inactive) |
| GGAUGUUUUCGAAACGCAUTT against BRDT | -0.357 (inactive) |
| GGAGAGUGCUACAAGGUGATT against COL6A2 | 0.0119 (inactive) |
| GCUGCAUCGUAAGACAUUUTT against PCGF6 | 0.536 (inactive) |

| Sequence | median seed-adjusted z-score |
| --- | --- |
| CCUAUGACAUGUUUCCAGATT against MAP4K2 | -0.439 (inactive) |
| CUGUUAUUCUUCAUACCUATT against TAAR8 | 0.0792 (inactive) |
| CCUUACCUGUAAACAGAGATT against ESR2 | -1.1 (active) |
| CCUUGACUGUGGACAACAATT against PURA | -0.0185 (inactive) |
| GAAUGAGGUUGACUUCUAUTT against CASQ2 | 0.4 (inactive) |
| GAACCUCAAGAAUCGAACATT against REV1 | -0.294 (inactive) |
| AGAUCCUGUGGAUUAGAAATT against NEU4 | -0.152 (inactive) |
| GCACUGGACCAAUACAAGUTT against GPR84 | 0.285 (inactive) |
| GAACAUAUCAAGACCGGUUTT against MED30 | -2.06 (active) |
| CAAUGUUACCAAAACCGAATT against ACVR1C | -0.0005 (inactive) |
| GAAUGGUGUGGAUCUCCUATT against ARPC5 | -0.479 (inactive) |
| GGACAGAUCUUACCCAUCUTT against TRIM59 | 0.941 (inactive) |
| GCAUAGAGGAGAUCUGUGATT against PROC | -0.228 (inactive) |
| GACAAUCGACCGAAAGCAATT against PPP4C | 1.15 (active) |
| AGGCCUUGGUGGAACAUGUTT against PSAP | 0.107 (inactive) |
| GCAAGGAGUAUAACAUGUATT against SKAP1 | -0.00637 (inactive) |
| GAGCUUCACUCAAAAAUCATT against ZNF160 | -0.454 (inactive) |
| GGAUCGACCCAACCUAUGUTT against XYLT2 | 0.148 (inactive) |
| AUAUAUUGCUUGGAGAUGATT against STK16 | 0.113 (inactive) |
| GGUUUCAAGAUAACCCAAATT against POU2F3 | -1.53 (active) |
| GGUUCGUGAAGUUCGUAAATT against UTP3 | -1.08 (active) |
| GGUUUUAACUGGAACUGGATT against HIF1AN | -0.0315 (inactive) |

| Sequence | median seed-adjusted z-score |
| --- | --- |
| CUAUCAGGGAAAUUACGUATT against ZNF713 | -0.0652 (inactive) |
| CCAACAAUUUAGUAGUUAUTT against TBP | -1.25 (active) |
| CACAGAUCAUUAUCUAAAUTT against LONP2 | 1.52 (active) |
| AGAUGAAGCUGCAAGUGUATT against COX10 | 0.339 (inactive) |
| CACAGGUAAUCAUACCCUATT against NDUFA9 | -0.325 (inactive) |
| GAACCAAGAUCAUUAUGCATT against DNAJC2 | -0.0357 (inactive) |
| GAGCAGAACCGCAUCAUAUTT against UCN | -0.472 (inactive) |
| CCAGGAGAUCUUUGCCUUUTT against SLC4A3 | -0.7 (inactive) |
| CAUCCAUUCUACAUCCGUATT against VHL | -0.0797 (inactive) |
| CCAUCUAUUCAGAGACGUATT against MUTYH | 0.024 (inactive) |
| GUACUGGAGUGAUGAGUUUTT against PARP12 | -0.287 (inactive) |
| UGAUGGUUGUGACAAUUGUTT against SUPT4H1 | -1.01 (active) |
| UGAAUUACCUGGACCGUUUTT against CCND2 | -0.819 (inactive) |
| GGACGACUCUGAUCUGGAUTT against DYNC1I1 | -0.716 (inactive) |
| GAGAGACCCUCGUCCUUUATT against CYP20A1 | -0.796 (inactive) |
| CGAUGUCUAGAGAACAGCATT against LAMB1 | 1.07 (active) |
| GGACUGCUUCAUAUACUGATT against GLT8D1 | 1.22 (active) |
| GGUGAUUCAAGAUGCCCAATT against PXMP2 | -0.444 (inactive) |
| GCAAGACCUGGUCAGUAUATT against NOX4 | -0.246 (inactive) |
| GCACCUGAAUGACACGCAATT against HOXD1 | 0.144 (inactive) |
| AGAAGAUCAUAGGCAGCAATT against KLK8 | 0.736 (inactive) |
| GCUCUUCUAGACAUCGAUATT against NUBP1 | -0.0975 (inactive) |

| Sequence | median seed-adjusted z-score |
| --- | --- |
| GGUGUUGAGUUUCUGCAAATT against CHMP1A | 0 (inactive) |
| GCUUAUGCGUAGAUCCUUUTT against SMYD4 | 0.272 (inactive) |
| GGCUGAAUUAUGACCGGAATT against PPFIA4 | 0.0399 (inactive) |
| GGAGAUAUUUUUGACGGAATT against ZFHX3 | 0.045 (inactive) |
| AAGAGAUUUUUGUAACUGATT against BCL2L14 | -0.859 (inactive) |
| GAGUAUGCCGUGAAGAUCATT against RPS6KA2 | 0.139 (inactive) |
| AGAUAGUUCUGGAACUGGATT against HES2 | -0.186 (inactive) |
| CCCAUAAUAUCAUUGAGAATT against SREBF2 | -0.606 (inactive) |
| GGAGGUCUAUAUUAUAAGATT against CFHR4 | -0.0972 (inactive) |
| GCCUCAUACCAUUCCAUAUTT against MEP1B | 1.46 (active) |
| UCCACUGACUCGUAAAGUUTT against PROK2 | -0.00826 (inactive) |
| UCAUCUACCUGAUGCGUAUTT against TAF6 | -1.36 (active) |
| CUACCAUGGUGUACCAACATT against QRICH1 | -1.04 (active) |
| CAGGCUUUGUUAGACGUAATT against ZNF157 | 0.137 (inactive) |
| GCAUAACUGUAACAGAGAATT against RPP30 | -0.656 (inactive) |
| CAGUACAGGUUGAGUCAAATT against LRRFIP1 | -0.181 (inactive) |
| GGAUAUAGCUGGUGACCCATT against PCDH7 | 0.192 (inactive) |
| UGCACAUCAAGUAUCCUAATT against SLC30A10 | 0.523 (inactive) |
| GAGACUAUAUCUACAUGAATT against SLITRK3 | -0.564 (inactive) |
| GCAACUACGUGACUCGCUATT against SMUG1 | -1.38 (active) |
| GGAAUUGUGGUGUUAGUAATT against POLN | -0.129 (inactive) |
| GGACAAAGACUGGUACGUUTT against HTT | -0.234 (inactive) |

| Sequence | median seed-adjusted z-score |
| --- | --- |
| GAGUUAGGGAAAAAGCGUATT against ANK3 | 0.0252 (inactive) |
| GACCUGAAUUGUAUCAUCATT against MAPK3 | -0.573 (inactive) |
| GCACUGUCUUUGUAUCUGATT against SFXN2 | 0.365 (inactive) |
| CGACAAUUCUUCUAGACAATT against TTC3 | -1.17 (active) |
| CCCUACCAACAUUAAGUAUTT against CLDN7 | 0.0208 (inactive) |
| AGUUCAUGCAAGAUCCAAUTT against BAT1 | -1.49 (active) |
| UGUCCACGGUUAAAAUUAUTT against CCL16 | -0.308 (inactive) |
| CAAGGUUGAUGGGCGUGUATT against HNRNPA3 | 0.915 (inactive) |
| GGUGGAGGACCAAACAGAATT against MGAT4B | 0.0142 (inactive) |
| GCCUAUAGAGGAUCAGUUATT against PCMTD1 | 0.0312 (inactive) |
| AGAUCACUGUAUCACCUCUTT against VDR | -0.031 (inactive) |
| AGAUGUACAUCCUCGUGCATT against ELFN2 | -0.0888 (inactive) |
| GUAUACCGAUUGAUAACCATT against BTAF1 | -1.19 (active) |
| GCAUCCUUACAGCACUGCATT against XRCC3 | 0.332 (inactive) |
| CCCGGAUACUUCUGAAGAATT against HNRPDL | -0.68 (inactive) |
| GAUUCUUCCCGGCAUCAUATT against GUCY1A3 | 0.187 (inactive) |
| GCAGAGUGCUUCCCAGUGATT against JRK | -0.624 (inactive) |
| GCUUUACAACAAUCACAUATT against AMIGO2 | -0.258 (inactive) |
| CGGACCCGCUGAGACAUUATT against HOXB6 | -0.168 (inactive) |
| GGAUGUUGAUGAAGGCAAATT against LDHAL6A | -0.15 (inactive) |
